PubChem BioAssay (NCATS)
Inconclusive results are not listed. The source made the active and inactive calls. The call rests on the fitted dose curve; in most records, active means well fitted inhibition curve with a large enough effect; inconclusive means small, poorly fitted or top-dose-only effect; inactive means flat fitted curve, though single readings scatter.

Key:
[1] = qHTS profiling for inhibitors of Plasmodium falciparum proliferation (AID 504749);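 on activity, negative = inhibition: 0% = DMSO vehicle and full inhibition = artemisinin control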; on all read-outs here: nearly all actives have a fitted effect of over 60% in size; conditions: P. falciparum in erythrocytes, SYBR Green DNA, 72 h; for activity, negative = inhibition: at 28.7 µM (top of the series)
Procedure, shortened: (§1)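 Three-day growth assay of blood-stage parasites in erythrocytes (0.3% parasitemia, 2.5% hematocrit) at 37 C, 5% CO2, quantified by SYBR Green DNA staining after overnight detergent lysis.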

[2] = system: 3D7; assay: as above; conditions: P. falciparum in erythrocytes, SYBR Green DNA, 72 h; series mostly up to 28.7 µM
Procedure, shortened: as §1

[3] = system: 7G8; assay: as above; conditions: P. falciparum in erythrocytes, SYBR Green DNA, 72 h; series mostly up to 28.7 µM
Procedure, shortened: as §1

[4] = system: AA1029; assay: as above; conditions: P. falciparum in erythrocytes, SYBR Green DNA, 72 h; series mostly up to 28.7 µM
Procedure, shortened: as §1

[5] = system: AS120; assay: as above; conditions: P. falciparum in erythrocytes, SYBR Green DNA, 72 h; series mostly up to 28.7 µM
Procedure, shortened: as §1

[6] = system: ATS189; assay: as above; conditions: P. falciparum in erythrocytes, SYBR Green DNA, 72 h; series mostly up to 28.7 µM
Procedure, shortened: as §1

[7] = system: ATS95; assay: as above; conditions: P. falciparum in erythrocytes, SYBR Green DNA, 72 h; series mostly up to 28.7 µM
Procedure, shortened: as §1

[8] = system: C2A; assay: as above; conditions: P. falciparum in erythrocytes, SYBR Green DNA, 72 h; series mostly up to 28.7 µM
Procedure, shortened: as §1

[9] = system: CP185; assay: as above; conditions: P. falciparum in erythrocytes, SYBR Green DNA, 72 h; series mostly up to 28.7 µM
Procedure, shortened: as §1

[10] = system: CP191; assay: as above; conditions: P. falciparum in erythrocytes, SYBR Green DNA, 72 h; series mostly up to 28.7 µM
Procedure, shortened: as §1

[11] = system: CP192; assay: as above; conditions: P. falciparum in erythrocytes, SYBR Green DNA, 72 h; series mostly up to 28.7 µM
Procedure, shortened: as §1

[12] = system: CP194; assay: as above; conditions: P. falciparum in erythrocytes, SYBR Green DNA, 72 h; series mostly up to 28.7 µM
Procedure, shortened: as §1

[13] = system: CP201; assay: as above; conditions: P. falciparum in erythrocytes, SYBR Green DNA, 72 h; series mostly up to 28.7 µM
Procedure, shortened: as §1

[14] = system: CP203; assay: as above; conditions: P. falciparum in erythrocytes, SYBR Green DNA, 72 h; series mostly up to 28.7 µM
Procedure, shortened: as §1

[15] = system: CP211; assay: as above; conditions: P. falciparum in erythrocytes, SYBR Green DNA, 72 h; series mostly up to 28.7 µM
Procedure, shortened: as §1

[16] = system: CP217; assay: as above; conditions: P. falciparum in erythrocytes, SYBR Green DNA, 72 h; series mostly up to 28.7 µM
Procedure, shortened: as §1

[17] = system: CP237; assay: as above; conditions: P. falciparum in erythrocytes, SYBR Green DNA, 72 h; series mostly up to 28.7 µM
Procedure, shortened: as §1

[18] = system: CP238; assay: as above; conditions: P. falciparum in erythrocytes, SYBR Green DNA, 72 h; series mostly up to 28.7 µM
Procedure, shortened: as §1

[19] = system: CP247; assay: as above; conditions: P. falciparum in erythrocytes, SYBR Green DNA, 72 h; series mostly up to 28.7 µM
Procedure, shortened: as §1

[20] = system: CP215; assay: as above; conditions: P. falciparum in erythrocytes, SYBR Green DNA, 72 h; series mostly up to 28.7 µM
Procedure, shortened: as §1
Potency means the concentration at half of the fitted maximal effect.

COc1cc(C)c(/C=C/C(C)=C/C=C/C(C)=C/C(=O)O)c(C)c1C
inactive: activity, negative = inhibition ([1]; parasite line A) -5.12% | activity, negative = inhibition ([1]; parasite line B) -0.604% | Potency [2] | Potency [3] | Potency [4] | Potency [5] | Potency [6] | Potency [7] | Potency [8] | Potency [9] | Potency [10] | Potency [11] | Potency [12] | Potency [13] | Potency [14] | Potency [15] | Potency [16] | Potency [17] | Potency [18] | Potency [19]

CC(C)(CO)[C@@H](O)C(=O)NCCC(=O)NCCSSCCNC(=O)CCNC(=O)[C@H](O)C(C)(C)CO
inactive: activity, negative = inhibition ([1]; parasite line A) -1% | activity, negative = inhibition ([1]; parasite line B) -2.45% | Potency [2] | Potency [3] | Potency [4] | Potency [5] | Potency [6] | Potency [7] | Potency [8] | Potency [9] | Potency [10] | Potency [11] | Potency [12] | Potency [13] | Potency [14] | Potency [15] | Potency [20] | Potency [16] | Potency [17] | Potency [18] | Potency [19]

CC(C)NCC(O)COc1ccccc1-n1cccc1 (centres undefined)
active: Potency [3] 7.08 µM
inactive: activity, negative = inhibition ([1]; parasite line A) 18.2% | activity, negative = inhibition ([1]; parasite line B) -1.41% | Potency [2] | Potency [4] | Potency [5] | Potency [6] | Potency [7] | Potency [8] | Potency [9] | Potency [10] | Potency [11] | Potency [12] | Potency [13] | Potency [14] | Potency [15] | Potency [20] | Potency [16] | Potency [18] | Potency [19]

CCN(CC)CCOC(=O)c1cccnc1
inactive: activity, negative = inhibition ([1]; parasite line A) -11.6% | activity, negative = inhibition ([1]; parasite line B) -3.84% | Potency [2] | Potency [3] | Potency [4] | Potency [5] | Potency [6] | Potency [8] | Potency [9] | Potency [11] | Potency [12] | Potency [14] | Potency [15] | Potency [20] | Potency [16]

Cn1cc(NC(=O)c2cc(NC(=O)c3cc(NC=O)cn3C)cn2C)cc1C(=O)NCCC(=N)N
active: Potency ([1]; parasite line A) 8.91 µM | Potency ([1]; parasite line B) 11.2 µM | Potency [2] 10 µM | Potency [3] 0.316 µM | Potency [4] 7.08 µM | Potency [5] 7.08 µM | Potency [6] 11.2 µM | Potency [7] 6.31 µM | Potency [8] 7.94 µM | Potency [9] 11.2 µM | Potency [10] 10 µM | Potency [16] 7.08 µM | Potency [17] 8.91 µM | Potency [18] 11.2 µM | Potency [19] 6.31 µM

CC1CC(OC(=O)C(O)c2ccccc2)CC(C)(C)C1 (centres undefined)
inactive: activity, negative = inhibition ([1]; parasite line A) -16% | activity, negative = inhibition ([1]; parasite line B) -1.53% | Potency [2] | Potency [3] | Potency [4] | Potency [5] | Potency [6] | Potency [7] | Potency [8] | Potency [9] | Potency [10] | Potency [12] | Potency [13] | Potency [14] | Potency [15] | Potency [20] | Potency [16] | Potency [17] | Potency [18] | Potency [19]

CCN(CC)CCCC(C)Nc1cc(/C=C/c2ccccc2Cl)nc2cc(Cl)ccc12 (centres undefined)
active: Potency ([1]; parasite line A) 1.78 µM | Potency ([1]; parasite line B) 2 µM | Potency [2] 1.41 µM | Potency [3] 0.794 µM | Potency [4] 2.24 µM | Potency [5] 2 µM | Potency [6] 3.55 µM | Potency [7] 2.51 µM | Potency [8] 1.12 µM | Potency [9] 2.82 µM | Potency [10] 1.26 µM | Potency [12] 12 µM | Potency [13] 4.78 µM | Potency [14] 10.7 µM | Potency [15] 15.1 µM | Potency [20] 13.5 µM | Potency [16] 3.16 µM | Potency [17] 1.78 µM | Potency [18] 4.47 µM | Potency [19] 3.55 µM

[O-][N+](=Nc1ccccc1)c1ccccc1
inactive: activity, negative = inhibition ([1]; parasite line A) -5.95% | activity, negative = inhibition ([1]; parasite line B) -6.73% | Potency [2] | Potency [3] | Potency [4] | Potency [5] | Potency [6] | Potency [7] | Potency [8] | Potency [9] | Potency [10] | Potency [11] | Potency [12] | Potency [13] | Potency [15] | Potency [20] | Potency [16] | Potency [17] | Potency [18] | Potency [19]

CN1CCC(OC(=O)C(Oc2ccc(Cl)cc2)Oc2ccc(Cl)cc2)CC1
inactive: activity, negative = inhibition ([1]; parasite line A) 7.76% | activity, negative = inhibition ([1]; parasite line B) -8.26% | Potency [2] | Potency [3] | Potency [4] | Potency [5] | Potency [6] | Potency [7] | Potency [8] | Potency [9] | Potency [10] | Potency [11] | Potency [12] | Potency [13] | Potency [15] | Potency [20] | Potency [16] | Potency [17] | Potency [18] | Potency [19]

COc1ccc(/C=N/NC(=O)c2ccncc2)c(C(=O)O)c1OC
inactive: activity, negative = inhibition ([1]; parasite line A) 15.9% | activity, negative = inhibition ([1]; parasite line B) -6.37% | Potency [2] | Potency [3] | Potency [4] | Potency [5] | Potency [6] | Potency [7] | Potency [8] | Potency [9] | Potency [10] | Potency [11] | Potency [12] | Potency [14] | Potency [15] | Potency [20] | Potency [16] | Potency [17] | Potency [18] | Potency [19]

CN(C)CCCSc1ccccc1NC(=O)/C=C/c1ccccc1
inactive: activity, negative = inhibition ([1]; parasite line A) 13.3% | activity, negative = inhibition ([1]; parasite line B) 3.42% | Potency [2] | Potency [3] | Potency [5] | Potency [6] | Potency [7] | Potency [8] | Potency [9] | Potency [10] | Potency [11] | Potency [12] | Potency [13] | Potency [15] | Potency [20] | Potency [16] | Potency [18] | Potency [19]
